{"source": "PubChem BioAssay AID504467", "about": "(National Center for Advancing Translational Sciences (NCATS), 2011)", "note": "In all, about 330,000 compounds went through this assay and about 7,700 (2.3%) were called active. About 26% were inconclusive and are not listed. The call rests on the fitted dose curve; in most records, active means well fitted inhibition curve with a large enough effect; inconclusive means small, poorly fitted or top-dose-only effect, or effect the other way; inactive means flat fitted curve, though single readings scatter. The sample as a whole holds a higher share of actives than the screen did. On the % scale 0 is the no-effect control and ±100 the full control effect; potency means the concentration at half of the fitted maximal effect.", "data": [{"experiment": "qHTS screen for small molecules that inhibit ELG1-dependent DNA repair in human embryonic kidney (HEK293T) cells expressing luciferase-tagged ELG1; further: nearly all actives have a fitted effect of over 55% in size", "settings": "HEK293T ELG1-luciferase reporter, luminescence, 16 h, DNA damage induced by 5-fluorouridine; series mostly up to 46.1 µM; activity change, negative = inhibition: at the top concentration", "summary_of_the_method": "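DMSO vehicle served as the neutral condition. Each well held 2,000 cells given 5-fluorouridine plus compound; after 16 hr at 37 °C/5% CO2, ONE-Glo was added and luciferase measured 30 min later.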", "values": [{"smiles": "CC(=O)N1CCSc2ccc(S(=O)(=O)N3CCC(C)CC3)cc21", "activity change, negative = inhibition": "2.5% (inactive)"}, {"smiles": "CC(=O)c1c(C)oc2ccc(NS(=O)(=O)c3ccc(C(=O)O)cc3)cc12", "activity change, negative = inhibition": "-1.04% (inactive)"}, {"smiles": "NC(=O)Nc1ccc(C(=O)OCC(=O)NC2CCCc3ccccc32)cc1", "note": "(configuration not stated)", "activity change, negative = inhibition": "3.15% (inactive)"}, {"smiles": "COc1ccc(-c2nn(-c3ccccc3)cc2/C=N/Nc2ccccn2)cc1OC", "Potency": "14.6 µM (active)"}, {"smiles": "O=C(NCCc1c[nH]c2ccccc12)C1CCN(Cc2ccc(Br)cc2)CC1", "activity change, negative = inhibition": "-14% (inactive)"}, {"smiles": "Cc1nc2ccccc2c2oc(C(=O)NCCCN3CCC(C)CC3)cc12", "activity change, negative = inhibition": "5.09% (inactive)"}, {"smiles": "COc1cc(OC)cc(C(=O)NC2CCN(C(=O)N3c4ccccc4Sc4ccccc43)CC2)c1", "Potency": "13 µM (active)"}, {"smiles": "Cc1c(C(=O)Nc2ccccc2Cl)oc2ccc(S(=O)(=O)N3CCC4(CC3)OCCO4)cc12", "Potency": "3.66 µM (active)"}, {"smiles": "Nc1nnnn1/N=C/c1cc([N+](=O)[O-])ccc1O", "activity change, negative = inhibition": "-2.35% (inactive)"}, {"smiles": "Cc1ncn(C23CC4CC(CC(O)(C4)C2)C3)n1", "activity change, negative = inhibition": "3.68% (inactive)"}, {"smiles": "CN(C)C(CNC(=O)Cc1ccc([N+](=O)[O-])cc1)c1ccccc1", "note": "(configuration not stated)", "activity change, negative = inhibition": "13.3% (inactive)"}, {"smiles": "CC[C@]1(C(=O)OC)[C@H]2C(=O)N(C)C(=O)[C@H]2[C@H]2CN(C)C(=NCc3ccccc3)N21", "activity change, negative = inhibition": "0.774% (inactive)"}, {"smiles": "O=[N+]([O-])c1cc(Br)c(O)c(/C=N/Nc2nc3ccccc3s2)c1", "Potency": "4.11 µM (active)"}, {"smiles": "O=C1CCCc2c1nc(-c1cccc(Cl)c1)n2O", "activity change, negative = inhibition": "10.7% (inactive)"}, {"smiles": "CCn1c2ccccc2c2cc(NC(=O)COC(=O)c3cc(S(=O)(=O)N4CCCCC4)ccc3Cl)ccc21", "activity change, negative = inhibition": "18.2% (inactive)"}, {"smiles": "Cn1c(CNC(=O)c2ccco2)nnc1SCC(=O)N1CCN(c2ccccc2)CC1", "activity change, negative = inhibition": "-13.3% (inactive)"}, {"smiles": "O=C(Nc1ccc(Cl)cc1)OCc1cc(-c2ccccc2)on1", "activity change, negative = inhibition": "4.31% (inactive)"}, {"smiles": "CC[C@]12c3[nH]c4ccc(Cl)cc4c3CCN1C(=O)[C@@H](CC(=O)NCCCOC)C[C@@H]2C(=O)N1CCN(C(=O)c2ccco2)CC1", "activity change, negative = inhibition": "0.426% (inactive)"}, {"smiles": "Cc1ccc(S(=O)(=O)N(Cc2ccccc2)c2ccccn2)cc1[N+](=O)[O-]", "activity change, negative = inhibition": "3.26% (inactive)"}, {"smiles": "Cc1ccc(NC(=S)NCCN2CCOCC2)cc1", "activity change, negative = inhibition": "2.53% (inactive)"}, {"smiles": "COc1ccc(-c2c(C)cc3oc(=O)cc(-c4ccccc4)c3c2C)cc1OC", "activity change, negative = inhibition": "-11.1% (inactive)"}, {"smiles": "O=C(CSc1ccccc1)Nc1cccc(S(=O)(=O)N2CCCCC2)c1", "activity change, negative = inhibition": "1.06% (inactive)"}, {"smiles": "COc1ccccc1-c1nn(Cc2ccccc2)cc1C(=O)N1CCN(c2ncccn2)CC1", "activity change, negative = inhibition": "-22.5% (inactive)"}, {"smiles": "CC(CNC(=O)Cn1cnc2c(OCc3ccccc3)ncnc21)c1ccccc1", "note": "(configuration not stated)", "activity change, negative = inhibition": "-6.48% (inactive)"}, {"smiles": "O=C(Nc1ccc(S(=O)(=O)N2CCCCC2)cc1)c1cnccn1", "activity change, negative = inhibition": "-7.35% (inactive)"}, {"smiles": "O=C(Nc1nnc(-c2ccccc2)o1)c1cc(-c2cccs2)nc2ccccc12", "activity change, negative = inhibition": "-10.2% (inactive)"}, {"smiles": "Cc1ccc(S(=O)(=O)NCCC(=O)OCC(=O)N(C)c2ccccc2)cc1", "activity change, negative = inhibition": "-14.6% (inactive)"}, {"smiles": "NS(=O)(=O)c1cccnc1Nc1cccc(Cl)c1", "activity change, negative = inhibition": "7.92% (inactive)"}, {"smiles": "O=C(/C=C/c1cn(-c2ccccc2)nc1-c1ccc2c(c1)OCCO2)NCCCN1CCOCC1", "activity change, negative = inhibition": "-6.31% (inactive)"}, {"smiles": "Cc1cccc(N(C(=O)c2sc(C)nc2C)C(C(=O)NCC2CCCO2)c2ccccc2)c1", "note": "(configuration not stated)", "activity change, negative = inhibition": "-6.84% (inactive)"}, {"smiles": "CCOc1ccc(CN2CCCN(C)CC2)cc1", "activity change, negative = inhibition": "9.71% (inactive)"}, {"smiles": "COc1ccc(NS(=O)(=O)c2ccc(Oc3c(C#N)cccc3C#N)cc2)cc1", "Potency": "2.31 µM (active)"}, {"smiles": "COc1ccc(CNC(=O)C[C@H]2C[C@H](C(=O)N3CCOCC3)[C@@]3(C)c4[nH]c5cc(CCC(=O)N(C)C)ccc5c4CCN3C2=O)cc1OC", "activity change, negative = inhibition": "17.5% (inactive)"}, {"smiles": "CCNS(=O)(=O)c1ccc(CCC(=O)N2CCN(c3ccc(OC)cc3)CC2)cc1", "activity change, negative = inhibition": "-9.27% (inactive)"}, {"smiles": "Cc1ccc(C(=O)COC(=O)CCN2C(=O)C3C4CCC(C4)C3C2=O)cc1C", "note": "(configuration not stated)", "activity change, negative = inhibition": "-2.83% (inactive)"}, {"smiles": "CC(Nc1nc(C(F)(F)F)nc2ccccc12)c1cccs1", "note": "(configuration not stated)", "activity change, negative = inhibition": "-9.25% (inactive)"}, {"smiles": "CCN(c1ccccc1)S(=O)(=O)c1cc(C(=O)NCc2ccccn2)ccc1C", "activity change, negative = inhibition": "-4.44% (inactive)"}, {"smiles": "CCn1c(NCCc2ccc(OC)c(OC)c2)nc2c1c(=O)n(C)c(=O)n2C", "Potency": "11.6 µM (active)"}, {"smiles": "CCCCNC(=O)c1cn(CC)c2cc(N3CCN(C(=O)c4ccco4)CC3)c(F)cc2c1=O", "Potency": "14.6 µM (active)"}, {"smiles": "Cc1nnnn1/C(=C\\c1ccccc1)C(=O)OCC(=O)N1CC2(C)CC1CC(C)(C)C2", "note": "(configuration not stated)", "Potency": "20.6 µM (active)"}, {"smiles": "Cc1ccc(S(=O)(=O)NCC(=O)N2CCN(c3ccccn3)CC2)cc1", "activity change, negative = inhibition": "-7.21% (inactive)"}, {"smiles": "NS(=O)(=O)c1cccc(NC(=O)CN2CCCc3ccccc32)c1", "activity change, negative = inhibition": "-6.2% (inactive)"}, {"smiles": "CCOC(=O)N1CCN(Cc2nc3c(c(=O)n(C)c(=O)n3C)n2Cc2ccccc2)CC1", "Potency": "10.3 µM (active)"}, {"smiles": "COc1ccccc1C(=O)NCCC(=O)NCC(c1ccco1)N1CCCCC1", "note": "(configuration not stated)", "activity change, negative = inhibition": "10.2% (inactive)"}, {"smiles": "CC(C)c1ccc(S(=O)(=O)N2CCN(C(C)C(=O)NC3CCCC3)CC2)cc1", "note": "(configuration not stated)", "activity change, negative = inhibition": "0.179% (inactive)"}, {"smiles": "Cc1ccnc(N2CCN(C(=O)CSc3nc4ccccc4nc3N3CCCCC3)CC2)c1", "Potency": "12.6 µM (active)"}, {"smiles": "CCC1(c2ccccc2)NC(=O)N(CC(=O)Nc2ccccc2C(=O)NC2CCCC2)C1=O", "note": "(configuration not stated)", "activity change, negative = inhibition": "4.06% (inactive)"}, {"smiles": "CCOc1ccccc1NC(=O)c1cc(S(=O)(=O)N2CCC3(CC2)OCCO3)ccc1F", "activity change, negative = inhibition": "-3.11% (inactive)"}, {"smiles": "COCCN(CCOC)S(=O)(=O)NC[C@H]1O[C@@H](n2cnc3c(N)ncnc32)[C@H](O)[C@@H]1O", "activity change, negative = inhibition": "-3.78% (inactive)"}, {"smiles": "O=C(Nc1ccccc1F)c1ccc(S(=O)(=O)N2CCCCCC2)cc1", "activity change, negative = inhibition": "-0.132% (inactive)"}, {"smiles": "Cc1ccccc1CNC(=O)CCC(=O)N1Cc2ccccc2Oc2ncccc21", "activity change, negative = inhibition": "13.4% (inactive)"}, {"smiles": "C=CCn1c(SCC(=O)NC(=O)Cc2ccccc2)nc2ccccc2c1=O", "activity change, negative = inhibition": "3.04% (inactive)"}, {"smiles": "O=C(Nc1ccc(N2CCN(C(=O)C3CC3)CC2)cc1)c1cccs1", "activity change, negative = inhibition": "0.812% (inactive)"}, {"smiles": "CC(C)C(=O)NC(=S)Nc1ccccc1F", "activity change, negative = inhibition": "3.5% (inactive)"}, {"smiles": "Cn1cncc1C#Cc1c(-c2ccsc2)sc2ccccc12", "activity change, negative = inhibition": "0% (inactive)"}, {"smiles": "Nc1ncnc2c1ncn2[C@@H]1O[C@H](CNCc2cccn2-c2nccs2)[C@@H](O)[C@H]1O", "activity change, negative = inhibition": "17.2% (inactive)"}, {"smiles": "O=C(Nc1nc2ccc(S(=O)(=O)N3CCCC3)cc2s1)C1CCCO1", "note": "(configuration not stated)", "activity change, negative = inhibition": "-0.48% (inactive)"}, {"smiles": "COc1ccc(-c2cc(C(F)(F)F)nc(SCC(=O)Nc3ccc4c(c3)OCO4)n2)cc1OC", "activity change, negative = inhibition": "-18.9% (inactive)"}, {"smiles": "CCn1c(O)c(N=NC(=O)c2cccc(S(=O)(=O)N3CCCCC3)c2)c2ccccc21", "Potency": "23.1 µM (active)"}, {"smiles": "Cc1cccc(OCCCC(=O)Nc2ccc(S(=O)(=O)N3CCCC3)cc2)c1", "Potency": "18.4 µM (active)"}, {"smiles": "COc1ccc(/C(C)=N/NC(=O)CCC(=O)Nc2ccc(Cl)cc2Cl)c(OC)c1", "activity change, negative = inhibition": "-20.7% (inactive)"}, {"smiles": "CCn1cc(C(=O)NCCO)c(=O)c2cc(F)c(N3CCN(C)CC3)cc21", "activity change, negative = inhibition": "12.3% (inactive)"}]}]}
